Results on 43 molecules are retold here after publication PMC4552634, “A New Set of Chemical Starting Points with Plasmodium falciparum Transmission-Blocking Potential for Antimalarial Drug Discovery” (PLoS ONE, 2015).

As a reminder, the % Inhibition is the relative decrease from the control value, in per cent.

Among all 13,000 compounds or so, about 3,200 (25%) showed an effect of 50% or more. The list shows a part of the results.

The subject of this assay is P. falciparum stage V gametocytes. Also on record: BacTiter-Glo ATP luminescence viability of purified stage V gametocytes in 384-well plates, per cent inhibition versus DMSO. The conditions noted are these: 48 h, 5 µM; inhibitor.
As to `Cc1nnc2c(NC(=O)NC3CCCC3)cc3cc(-c4ccc(CN5CCCCC5)cc4)ccc3n12` [TCMDC-136711], the “% Inhibition” value was 3.866%.

As for `CCOc1cc(C(=O)N[C@@H](Cc2ccccc2)[C@H](O)CNCc2cc(OC)cc(OC)c2)cc(N2CCCC2=O)c1` [TCMDC-134571], the “% Inhibition” value was found to be -29.57%.

As to `O=C(c1cc(C(=O)Nc2ccc(F)cc2)c(=O)n(-c2ccc(F)cc2)c1)c1cc(Cl)ccc1O` [TCMDC-123626], the “% Inhibition” value was 8.881%.

Consider `CN1CCN(CCCN(Cc2cccc(-c3ccc(CNC4CCCC4)cc3)c2)C(=O)CCC2CCCC2)CC1` [TCMDC-140750], for which the “% Inhibition” value is 98.64%.

Regarding `O=C(C1CCN(C(c2ccccc2)c2ccc(Cl)c(Cl)c2)CC1)N1CC=CC1` (stereo not shown) [TCMDC-135516], the “% Inhibition” value is -15.6%.

For `Cl.Nc1ccnc2ccc(OCCCCCCc3ccccc3)cc12` [TCMDC-139072], the “% Inhibition” value was found to be -2.454%.

Take `COc1ccc(OC)c(NC(=O)CSc2nc(-c3ccccc3Cl)ns2)c1` [TCMDC-124547]: the “% Inhibition” value came to 60.03%.

On to `Cc1[nH]c(C)c(-c2ccc(Oc3ccc(Cl)cc3)cc2)c(=O)c1Br` [TCMDC-137420], for which the “% Inhibition” value is 17.1%.

As to `O=C(c1cccc(-c2noc(C(F)(F)F)n2)c1)N1CCN(C(=O)c2ccc3cc[nH]c3c2)CC1` [TCMDC-132422], the “% Inhibition” value came to 0.1652%.

With `COc1ccc(CNCc2ccc(-c3cccc(-c4nc5ccc(F)cc5[nH]4)c3)cc2)cc1` [TCMDC-132721], the “% Inhibition” value was determined as -29.84%.

Take `COc1ccc(CN2CCCC(Nc3ccc(F)c(F)c3)C2)c(O)c1` (stereo not shown) [TCMDC-124607]: the “% Inhibition” value came out at 5.364%.

For `CN1CCN(CCCN(Cc2cccc(-c3ccc(CNCc4ccc5c(c4)OCO5)cc3)c2)C(=O)CCC2CCCC2)CC1` [TCMDC-140557], the “% Inhibition” value is given as 65.31%.

With `Nc1cnc(C#Cc2cc3ncnc(N(CCN4CCOCC4)c4ccc(OCc5cccc(F)c5)c(Cl)c4)c3s2)cn1` [TCMDC-134752], the “% Inhibition” value was 42.15%.

Regarding `Cc1nc2nc(N)nc(N)c2c(C)c1Cc1cccc(C#N)c1` [TCMDC-137646], the “% Inhibition” value is on record as -13.13%.

With `Cc1cccc2[nH]c(-c3ccc(-c4cccc(NC(=O)c5cccc(C(N)=O)c5)c4)cc3)nc12` [TCMDC-132197], the “% Inhibition” value is 5.465%.

`NCCCOc1cnc(-c2ccccc2)c2nc(-c3nonc3N)n(CCc3ccccc3)c12` [TCMDC-136216]: the “% Inhibition” value is given as 116.7%.

For `COc1ccc(NC(=O)[C@H](Cc2ccccc2)Nc2cc(C)nc(NCCc3ccccc3OC)n2)cc1` [TCMDC-134801], the “% Inhibition” value is reported as 16.26%.

On to `O=C(Nc1cccnc1)c1cc(C(=O)Nc2cccnc2)cc([N+](=O)[O-])c1` [TCMDC-125067], for which the “% Inhibition” value is listed as -34.07%.

Take `CCNC(=O)N1CCc2ccc(Oc3nc(NCc4ccccc4OC)ncc3C)cc2CC1` [TCMDC-133414]: the “% Inhibition” value is on record as 17.56%.

Regarding `CCc1c(C(=O)NC2CCC(N3CCC(c4ccccc4C)CC3)CC2)[nH]c2ccc(OC)cc12` (stereo not drawn) [TCMDC-133531], the “% Inhibition” value came out at -38.07%.

For `COc1cc2nc(N3CCC(CCCC4CCNCC4)CC3)nc(NCc3ccccn3)c2cc1OC` [TCMDC-138494], the “% Inhibition” value came to 104%.

Regarding `O=S(=O)(NCCN1CCCC1)c1ccc(-c2cccc(CNCc3ccc(F)cc3)c2)cc1F` [TCMDC-132275], the “% Inhibition” value is on record as 25.81%.

With `CCCCCCN1CCC(CNCc2cccc(Cl)c2)CC1` [TCMDC-141678], the “% Inhibition” value was determined as 45.32%.

For `CS(=O)(=O)c1ccc(CCNCc2ccc(-c3ccc(CNC4Cc5ccccc5C4)cc3)nc2)cc1` [TCMDC-141615], the “% Inhibition” value worked out at 5.211%.

In the case of `CC(=O)c1ccc(-c2ccccc2)s1` [TCMDC-123882], the “% Inhibition” value was -10.02%.

As to `CCCCN1CCN(CCCNc2c3ccccc3nc3ccccc23)CC1` [TCMDC-137572], the “% Inhibition” value is 99.41%.

Take `CCCCCn1c(Sc2ccc(C#N)c([N+](=O)[O-])c2)nnc1-c1ccc(OC)cc1` [TCMDC-135603]: the “% Inhibition” value is listed as 31.95%.

`CN(CC(=O)N1CCN(S(=O)(=O)c2cccc(Cl)c2)CC1CN1CCCC1)c1ccc(Cl)c(Cl)c1` (stereo not drawn) [TCMDC-136893]: the “% Inhibition” value is listed as 71.55%.

For the molecule `COc1cc(C=CC(=O)N2CCC3(CC2)CC(=O)c2ccccc2O3)cc(OC)c1OC` [TCMDC-123541], the “% Inhibition” value was 7.005%.

Take `COc1cc(Nc2nccc(N3CCC(NC(=O)c4cc5ccccc5s4)C3)n2)cc(OC)c1OC` (stereo not shown) [TCMDC-133624]: the “% Inhibition” value is listed as 0.1379%.

Consider `COc1cc(CNC2Cc3ccccc3C2)ccc1Oc1ccc2nc[nH]c2c1` [TCMDC-133481], for which the “% Inhibition” value is given as -19.03%.

With `Cn1cncc1CCN(Cc1ccc(-c2ccc(C(F)(F)F)cc2)cc1)C(=O)Cn1c(SCc2cccc(F)c2F)cc(=O)c2ccccc21` [TCMDC-141451], the “% Inhibition” value is recorded as 112.4%.

As to `COc1ccc2nccc(N3CCC(NCCNCc4ccc5c(n4)NC(=O)CO5)C3)c2n1` (stereo not shown) [TCMDC-134548], the “% Inhibition” value is 51.99%.

With `CC(C)C1=NCc2ccc([N+](=O)[O-])cc2C(=O)N1` [TCMDC-131785], the “% Inhibition” value was -3.925%.

Regarding `COc1ccccc1CCNc1nc(C)cc(N[C@@H](Cc2ccccc2)C(=O)NCCOc2ccccc2)n1` [TCMDC-134862], the “% Inhibition” value was determined as 100.5%.

Turning to `O=C(Nc1cccc(-c2cccc(-c3nc4ccc(F)cc4[nH]3)c2)c1)Nc1ccc2c(c1)OCO2` [TCMDC-133165], the “% Inhibition” value is listed as 6.84%.

Regarding `COc1cccc(-c2ccc3c(-c4cccc(S(C)(=O)=O)c4)cnc(N)c3c2)c1` [TCMDC-134495], the “% Inhibition” value is given as 30.55%.

Regarding `CCC[C@@H]([C@@H](CC(C)C)C(=O)N[C@@H](CCCCNC(=O)c1cccc(OC)c1)C(=O)Nc1nccs1)N(O)C=O` [TCMDC-137305], the “% Inhibition” value is given as 57.38%.

For `Clc1ccc2c(N3CCN(CCN4CCN(c5ccnc6cc(Cl)ccc56)CC4)CC3)ccnc2c1` [TCMDC-125557], the “% Inhibition” value amounted to -4.056%.

For the molecule `CCCCCCc1cc2cc(-c3csc(C=Cc4ccccc4)n3)c(=O)oc2cc1O` [TCMDC-125662], the “% Inhibition” value is given as -11.21%.

For `CC(Cc1ccc(OCCCCOc2ccccc2)cc1)NCCC1CCCN1C` (stereo not shown) [TCMDC-140017], the “% Inhibition” value is on record as 116.2%.

With `COc1ccc2c(c1)CC(CNC[C@H](O)c1cccc(Cl)c1)CC2` (stereo partly drawn) [TCMDC-131994], the “% Inhibition” value is recorded as -12.5%.

For `Nc1c2c(nc3cc(NC(=O)c4ccc([N+](=O)[O-])cc4)ccc13)CCCC2` [TCMDC-138975], the “% Inhibition” value amounted to 103.7%.
